Results: PubChem BioAssay AID602332 (National Center for Advancing Translational Sciences (NCATS), 2012)
Values joined by “and” are separate entries in the source; they are usually repeats but may differ in a detail not shown here. Equal values may be shown once. Hit rate of the full screen: of about 420,000 compounds, about 75 (0.02%) were called active. This excerpt belongs to a sample that is enriched for actives. Values without a mark were called inactive. Calls follow the shape of the dose curve; as a rule, active = well fitted activation curve with a large enough effect; inconclusive = small, poorly fitted or top-dose-only effect; inactive = no such curve, though single readings can be large or run the other way.

Experiment: qHTS for Inducers of the Endoplasmic Reticulum Stress Response (ERSR) in Human Glioma: qHTS; also: nearly all actives have a fitted effect of over 35% in size; as to activation: % of control where 0% means no effect
Conditions: U87-MG GRP78 promoter luciferase reporter, 16 h; activation: active compounds read high
Description: Primary protein unfolding takes place for many diseases, including diabetes and hypoxia, , and triggers a reaction in the cells called ER stress response (ERSR). ). ERSR is designed as a repair mechanism, but ultimately leads to cell death via apoptosis if conditions triggering protein unfolding persist (1). The molecular clue to ERSR activation is the enhancement of the expression of key molecular chaperones, including the glucose regulated protein (GRP) 78. GRP78 is the main sensor for protein folding and the main actuator of the ERSR.
In a collaboration between the Southern Research Institute and the NIH Chemical Genomics Center, a cell based screen was developed that reliably uses GRP78 as a sensor to identify small molecules as inducers of ERSR. In resting conditions, GRP78 binds proteins and acts as a natural repressor. Once unfolded proteins are present in the ER, GRP78 releases some of the repressors and binds to the unfolded proteins. The release of the repressors executes the ERSR program. Using a human glioma cell line in a miniaturized, luminescent format, a high-throughput screen was developed to identify actuators of the ERSR.
(1) Soboloff, J. and S. A. Berger (2002). "Sustained ER Ca2+ depletion suppresses protein synthesis and induces activation-enhanced cell death in mast cells." J Biol Chem 277(16): 13812-20.
NIH Chemical Genomics Center [NCGC]
NIH Molecular Libraries Probe Centers Network [MLPCN]
Assay Submitter (PI): Maurizio Grimaldi, Southern Research Institute
Stable transfected human glioma cell line, U87-MG, are dispensed at density 1000 cells/well into Greiner white solid bottom 1536-well assay plates. Compounds are transferred via Kalypsys pin tool equipped with 1536-pin array (10nl slotted pins, V&P Scientific, San Diego, CA). The assay plates will be incubated for 16 hours and developed by adding appropriate quantities of the Promega Bright Glo reagent. The plates will be incubated at room temperature for 10 minutes prior to being transferred into a ViewLux high-throughput CCD imager (PerkinElmer), wherein end-point measurements of luminescence are acquired.
Potency is read from the fitted curve at half-maximal effect.

Compound | activation | Potency
C/C(CCN1CCCCc2nc(C)c(C)cc21)=N\O[C@@H](C)c1cn([C@@H]2COC[C@@H]2O)nn1 | -4.19% | 
O=C1C[C@H]2C=CCc3cccc(c32)CN1Cc1ccccc1 | -0.186% | 
COC(=O)C1=C(C)N(Cc2ccccc2)C2=C3C(=O)N(c4ccccc4)C(=O)C3[C@@](O)(C(=O)OC)C(=O)N2C1c1ccccc1 (stereo partly specified) | -1.87% and -3.39% | 
Cc1oc(-c2cccc(NC(=O)c3ccccc3)c2)nc1CNC(=O)c1cnc2ccccn2c1=O | -3.8% | 
CCCC(=O)O[C@]1(C(=O)COC(=O)CC)CC[C@@H]2[C@@H]3CCC4=CC(=O)CC[C@]4(C)[C@H]3[C@@H](O)C[C@@]21C | -2.74% | 
CC(CCC(=O)O)C1CCC2C3C(O)C[C@@H]4CC(O)CC[C@@]4(C)C3CC[C@@]12C (stereo partly specified) | -5.26% and -4.28% | 
O=C(c1cn(CC2CCCN(Cc3cc4ccccc4s3)C2)nn1)N1CCCC1 (stereo unspecified) | -4.62% | 
C=CCC1CCC(=O)N2CCCC12 (stereo unspecified) | -2.78% | 
COc1ccc(COC(=O)N/N=C2/C[C@@H](O)[C@@H](O)[C@@H]3[C@@H]4C(=O)N([C@@H](C)c5ccccc5)C(=O)[C@H]4CC[C@@H]23)cc1 | -1.75% | 
O=c1c(O)c(-c2ccc(O)cc2)oc2ccccc12 | -1.19% | 
O=C(O)c1ccc(/C=C2/SC(=S)N(c3cccc(C(F)(F)F)c3)C2=O)cc1 | 2.71% | 
Cc1cc(C(=O)NCC2Cc3cccc(-c4cncnc4)c3O2)c(C)o1 (stereo unspecified) | -0.609% | 
CC(C)CN1CCc2nc(-c3ccccc3)c3c(c2C1)COC(C)C3 (stereo unspecified) | -2.93% | 
COc1ccc(-n2c(CNC(=O)c3cc(C(F)(F)F)ccc3Cl)nnc2SC)cc1 | -6.93% | 
CC(C)(C)c1ccc(OC2C=CC(C#Cc3ccccc3)OC2CO)cc1 (stereo unspecified) | -2.6% | 
COc1cccc(-c2cc(=O)c3cc(NC(=O)c4ccc(C)cc4)ccc3[nH]2)c1 | -1.6% | 
O=c1cc(-c2ccc(O)cc2)oc2c(-c3cc(-c4cc(=O)c5c(O)cc(O)cc5o4)ccc3O)c(O)ccc12 | -1.39% | 
CCC1CN(CCNC(=O)c2cccnc2C)Cc2cc(OC)ccc2O1 (stereo unspecified) | -0.134% | 
CCOC(=O)N1CCC(N2CCOc3ccc(CN4CCC(O)(c5cccnc5)CC4)cc3C2)CC1 | -2.68% | 
Cc1cc(-c2ccnc(-n3ncc(C(=O)NC(C)(C)CO)c3C3CC3)n2)c(C)s1 | -3.21% | 
C[N+](C)(CCOc1ccccc1)Cc1cccs1 (tested in a mixture with another compound) | -5.19% | 
CC1O[C@@H](Oc2c(-c3ccc(O)c(O)c3)oc3cc(O)cc(O)c3c2=O)C(O)C(O)C1O (stereo partly specified) | -2.63% | 
N[C@@H](C(=O)O)c1ccc(P(=O)(O)O)cc1 | -4.34% | 
Cc1cccc(CNC(=O)c2cnn(-c3nccc(-c4ccccc4F)n3)c2C2CC2)n1 | -2.43% | 

Compound | activation | Potency
CO[C@H]1C[C@@H](O[C@@H]2[C@@H](C)O[C@@H](O[C@@H]3/C(C)=C/CC4C[C@@H](C[C@]5(C=C[C@@H](C)[C@H](C6CCCCC6)O5)O4)OC(=O)[C@@H]4C=C(C)[C@@H](O)[C@H]5OC/C(=C\C=C\[C@@H]3C)[C@]54O)C[C@H]2OC)O[C@@H](C)[C@@H]1O | -9.58% | 
C=CCOC(=O)C(C(C)=O)C(NC(=O)OC)c1ccccc1 (stereo unspecified) | -3.7% | 
COC(=O)[C@@H]1C[C@H](NC(=O)c2ccccc2C(F)(F)F)CN1Cc1cccc(O)c1 | -4.69% | 
CN(C)c1ccc(/C=C/C=C/c2ccnc3ccccc23)cc1 | -3.58% | 
CC(=O)OCC1OC(C#Cc2ccccc2Cl)C=CC1OC(C)=O (stereo unspecified) | -1.79% | 
CC(=O)/C(C)=N\O | -3.3% | 
CC(=O)Nc1ccccc1-c1nc(CNC(=O)c2ccc(Cl)cc2)c(C)o1 | -2.78% | 
CN(C)c1ccc(CN2CCOc3ccc(CN4CCC(O)(c5cccnc5)CC4)cc3C2)cc1 | -1.82% | 
C=C(C)C1CC=C(C)C(O)C1 (stereo unspecified) |  | 11.2 µM (active)
C=C1C(=O)C23C(O)C1CCC2[C@]12COC3(O)C(O)C1C(C)(C)CC[C@H]2O (stereo partly specified) | -12.5% | 
Cc1ccc(-c2ccnc(-n3ncc(C(=O)N(C)Cc4cccc5ncccc45)c3C3CC3)n2)o1 | -4.64% | 
CO[C@H]1[C@H](NC(=O)C(C)C)c2ccccc2C12CCN(Cc1cnc(N(C)C)s1)CC2 | -3.14% | 
CO/N=C(\C(=O)N[C@@H]1C(=O)N2C(C(=O)O)=C(Cn3nnc(C)n3)CS[C@H]12)c1csc(N)n1 | -1.86% | 
O=C1NC(CC(=O)N2CCC(n3c(C4CCC4)nc4cccnc43)CC2)c2ccccc21 (stereo unspecified) | -7.83% | 
COc1ccc(CCNc2ncnc3sc(C(=O)N4CCCC4)c(C)c23)cc1OC | -0.648% | 
Cc1c(C(=O)NCC2CCCN(C)C2)cnn1-c1nccc(-c2ccco2)n1 (stereo unspecified) | -1.59% | 
COC(=O)[C@@H]1CC[C@H](C)[C@@H](c2ccc(C)cc2)N1C(=O)c1ccc(/C=N\O[C@@H](C)c2cn([C@H](CO)Cc3ccccc3)nn2)cc1 | -4.74% and -2.82% | 
CCCN(CC)[C@@H](CC)C(=O)Nc1c(C)cccc1C | -4.31% | 
COc1cc(=O)n2c(c1C(=O)N(C)Cc1nonc1C)CCN(C(=O)c1ccc(C)cc1C)CC2 | -4.93% | 
CCCCC(=O)OCC(=O)[C@H]1[C@H](C)C[C@@H]2[C@@H]3C[C@@H](F)C4=CC(=O)C=C[C@]4(C)[C@@]3(F)[C@@H](O)C[C@@]21C | -0.711% | 
O=C(NCC1(N2CCCCC2)CCCCC1)c1cccc(S(=O)(=O)Nc2ccccc2Cl)c1 | -4.77% | 
COc1ccccc1-c1ccnc(-n2ncc(C(=O)NCCCN3CCOCC3)c2C)n1 | -5.22% | 
COC(=O)C(C(=O)OC)[C@@H]1CCCC(=O)C1 | -5.46% | 
C=COC(=O)N1CCN(/[N+]([O-])=N/Oc2ccc([N+](=O)[O-])cc2[N+](=O)[O-])CC1 | -11% | 

Compound | activation | Potency
O=C1CCN(Cc2ccc(-c3ccccc3)cc2)CCN1Cc1ccccn1 | 2.1% | 
COc1cc(C[C@H]2NCCc3cc(O)c(O)cc32)cc(OC)c1OC | -2.86% | 
CN1CCCCCC1C(=O)NCCN1Cc2ccccc2OC(c2ccsc2)C1 (stereo unspecified) | -4.87% | 
Fc1ccc(Cl)cc1-c1nc(Nc2ccncc2)c2nccnc2n1 | -1.14% | 
Cc1nc2cc(NC(=O)[C@@H]3C[C@@H](Sc4ccccn4)CN3Cc3ccccc3C)ccc2s1 | -3.4% | 
CCCCc1nn(-c2ccccc2C(F)(F)F)c(=O)n1Cc1ccc(-c2ccccc2S(=O)(=O)NC(=O)c2sccc2C)cc1 | -2.91% | 
O=C(c1cccc(F)c1)N1CCC2(CCCN(Cc3ccncc3)C2)CC1 | -4.07% | 
CCOC(=O)N/N=C1/C[C@@H](O)[C@@H](O)[C@@H]2[C@@H]3C(=O)N(CC)C(=O)[C@H]3CC[C@H]12 | -5.32% | 
O=S(O)S(=O)(=O)O | -8.27% | 
C[C@@H](c1ccccc1)N1C(=O)[C@H]2[C@H]3[C@H](O)[C@H](O)C/C(=N/OC[C@@H](O)COCc4ccco4)[C@@H]3CC[C@@H]2C1=O | -4.31% | 
CC1(C)OC(C(O)(c2ccccc2)c2ccccc2)C(C(O)(c2ccccc2)c2ccccc2)O1 (stereo unspecified) | -4.02% | 
CC(=O)Oc1c2c(c3c(c1CC=C(C)C)O[C@@]14C(=CC5CC1C(C)(C)OC4(C/C=C(\C)C(=O)O)C5=O)C3=O)OC(C)(CCC=C(C)C)C=C2 (stereo partly specified) | -12.4% | 
COc1cc(=O)n2c(c1C(=O)N(C)Cc1nccs1)CCN(Cc1ccc(Cl)cc1)CC2 | -5.15% | 
CO[C@@H]1COC(=O)C/C=C\[C@H](C)[C@@H](NS(=O)(=O)c2ccc(C)cc2)COC(=O)C/C=C\[C@@H]1C | -3.94% and -2.29% | 
CN1[C@H]2CC(OC(=O)[C@@H](CO)c3ccccc3)C[C@H]1[C@H]1O[C@H]12 (stereo partly specified) | -4% | 
Cc1cnc(-n2ncc(C(=O)N3CCN(C(C)C)CC3)c2-c2ccco2)nc1-c1ccc(F)cc1 | -4.71% | 
CCCS(=O)(=O)NCc1c(C)ncc2c1CCN(C(=O)c1ccc(F)c(F)c1)C2 | -4.76% | 
COc1ccccc1-c1ccc(C(=O)N(C)C(C)c2ccon2)c(N2CCN(c3ccccc3F)CC2)n1 (stereo unspecified) | -4.71% | 
Cc1cc2oc(=O)cc(-c3ccccc3)c2c(C)c1/C=C/c1ccc(F)cc1 | -1.4% | 
O=C1[C@H]2[C@H]3[C@H](O)[C@H](O)C/C(=N/OCc4ccccc4)[C@H]3CC[C@@H]2C(=O)N1Cc1ccccc1 | -3.44% | 
COC(=O)c1ccccc1C(=O)NCc1nc(N2CCCC2)c2cccc(C)c2n1 | -2.48% | 
COc1cc(=O)n2c(c1C(=O)NCc1ccco1)CCN(Cc1ccccc1)CC2 | -4.45% | 
Cc1ccc(C(=O)Nc2cccc(-c3nc(CNC(=O)c4ccccc4-n4cccn4)c(C)o3)c2)s1 | -4.42% | 
